# Assay results taken from PubChem BioAssay (NCATS).
# Inconclusive results are not listed. Entries that show only a call come without a potency. Active and inactive are the calls of the source. Unless noted, calls follow the shape of the dose curve; as a rule, active = well fitted curve in the direction sought with a large enough effect; inconclusive = small, poorly fitted or top-dose-only effect, or another doubt; inactive = no such curve, though single readings can be large; an effect the other way counts as inactive or inconclusive.
# How the values were obtained:
# [1] = biological target: Rap guanine nucleotide exchange factor 4 (Homo sapiens) (UniProt Q8WZA2); assay: Confirmatory qHTS for antagonist of cAMP-regulated guanine nucleotide exchange factor 4 (EPAC2) (AID 1645885); also: nearly all actives have a fitted effect of over 25% in size
# Rap guanine nucleotide exchange factor 4 (Homo sapiens), sequence (Q8WZA2 whole entry, looked up): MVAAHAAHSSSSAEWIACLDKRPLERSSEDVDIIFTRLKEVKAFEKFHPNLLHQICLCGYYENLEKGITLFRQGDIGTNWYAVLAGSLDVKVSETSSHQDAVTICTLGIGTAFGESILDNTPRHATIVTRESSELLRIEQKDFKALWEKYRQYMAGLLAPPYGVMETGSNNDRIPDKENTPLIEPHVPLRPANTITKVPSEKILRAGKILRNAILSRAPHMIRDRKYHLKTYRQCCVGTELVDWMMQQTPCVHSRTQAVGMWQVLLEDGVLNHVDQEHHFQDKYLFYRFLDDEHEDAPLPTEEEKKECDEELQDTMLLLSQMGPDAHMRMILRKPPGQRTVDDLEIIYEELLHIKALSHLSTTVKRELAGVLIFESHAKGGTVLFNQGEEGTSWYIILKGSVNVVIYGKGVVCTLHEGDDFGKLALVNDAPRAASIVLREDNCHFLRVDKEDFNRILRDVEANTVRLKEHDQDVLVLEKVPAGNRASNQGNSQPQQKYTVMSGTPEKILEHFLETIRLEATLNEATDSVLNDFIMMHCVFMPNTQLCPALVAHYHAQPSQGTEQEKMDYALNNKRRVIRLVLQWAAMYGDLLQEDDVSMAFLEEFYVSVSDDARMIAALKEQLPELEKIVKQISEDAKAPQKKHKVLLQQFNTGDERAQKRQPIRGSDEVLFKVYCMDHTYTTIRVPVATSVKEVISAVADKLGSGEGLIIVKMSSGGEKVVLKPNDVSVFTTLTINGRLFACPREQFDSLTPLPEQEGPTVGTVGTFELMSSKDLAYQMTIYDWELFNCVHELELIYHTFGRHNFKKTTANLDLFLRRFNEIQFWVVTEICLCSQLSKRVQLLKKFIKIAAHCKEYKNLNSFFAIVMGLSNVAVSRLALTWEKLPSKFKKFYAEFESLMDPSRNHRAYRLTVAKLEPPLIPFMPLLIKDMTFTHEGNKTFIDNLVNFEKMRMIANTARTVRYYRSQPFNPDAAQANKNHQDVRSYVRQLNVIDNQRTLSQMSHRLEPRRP
# [2] = Viability counterscreen for agonist of constitutive androstane receptor (CAR) against the NCATS DSHEA and TCM libraries (AID 1794838);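 also: HepG2 cells with CYP2B6 reporter and hCAR plus 0.75 µM PK11195 antagonist; potency is read from the fitted curve at half-maximal effect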
# Method in brief: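 HepG2-CYP2B6-hCAR cells (2,500/well) attached 5 h, then got compounds plus 0.75 uM PK11195 final. After 24 h at 37C, viability read by CellTiter-Fluor fluorescence (Ex/Em 405/540 nm).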
# [3] = HepG2 viability counterscreen (readout 2: ATP content) against the NCATS DSHEA and TCM libraries (AID 1794840);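 also: HepG2 cells exposed to substances for about 24 h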
# Method in brief: (§1)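 HepG2 cells (1,000 cells/well) attached ~4 h, then treated ~24 h at 37C with substances. Protease activity read by GF-AFC (25 uM final, 30 min, Ex/Em 380/510 nm); ATP content then by CellTiter-Glo luminescence.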
# [4] = HepG2 viability counterscreen (readout 1: protease activity) against the NCATS DSHEA and TCM libraries (AID 1794841);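 also: cells exposed to compounds for about 24 h before the protease read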
# Method in brief: as §1
# [5] = biological target: Glutathione peroxidase 1 (Homo sapiens) (UniProt P07203); assay: Primary qHTS Assay for Inhibitors of Recombinant Selenoprotein Glutathione Peroxidase 1 (GPX1) (AID 1845191); also: nearly all actives have a fitted effect of over 65% in size; also: potency is read from the fitted curve at half-maximal effect
# Glutathione peroxidase 1 (Homo sapiens), sequence (P07203 whole entry, looked up): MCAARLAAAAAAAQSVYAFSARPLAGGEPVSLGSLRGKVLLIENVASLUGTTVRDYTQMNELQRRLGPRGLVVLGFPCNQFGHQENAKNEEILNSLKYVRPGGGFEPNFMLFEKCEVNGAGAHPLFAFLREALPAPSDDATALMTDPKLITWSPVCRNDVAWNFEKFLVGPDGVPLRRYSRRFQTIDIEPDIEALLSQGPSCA
# Method in brief: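 10 nM GPX1 + cpd, 30 min RT; start w/ 1 mM GSH, 0.5 mM cumene hydroperoxide, 0.5 mM NADPH, 100 nM GR, 0.01% BSA; buffer 50 mM Tris-HCl pH 7.5, 2 mM EDTA, 150 mM NaCl; Fl 340/450, 0 & 15 min.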
# [6] = biological target: Phospholipid hydroperoxide glutathione peroxidase GPX4 (Homo sapiens) (UniProt P36969); assay: Primary qHTS Assay for Inhibitors of Recombinant Selenoprotein Glutathione Peroxidase 4 (GPX4) (AID 1845192); also: nearly all actives have a fitted effect of over 65% in size
# Phospholipid hydroperoxide glutathione peroxidase GPX4 (Homo sapiens), sequence (P36969 whole entry, looked up): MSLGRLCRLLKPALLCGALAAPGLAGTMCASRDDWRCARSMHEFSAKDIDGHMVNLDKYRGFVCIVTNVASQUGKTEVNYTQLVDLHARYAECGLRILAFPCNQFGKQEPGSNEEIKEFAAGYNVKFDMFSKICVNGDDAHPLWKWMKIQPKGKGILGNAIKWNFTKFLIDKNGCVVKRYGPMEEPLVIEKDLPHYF
# Method in brief: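 NADPH consumption, followed by fluorescence at 340/450 nm between 0 and 15 min, reports GPX4 activity via coupled glutathione reductase (100 nM). Enzyme 200 nM was pre-exposed to compound 30 min; 0.5 mM cumene hydroperoxide and 1 mM GSH served as substrates.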
# [7] = biological target: Catechol O-methyltransferase (Homo sapiens) (UniProt P21964); assay: Confirmatory Screen for Target Class Profiling of Small Molecule Inhibitors of Methyltransferases (AID 1745852; calls by dose curve; also: potency is read from the fitted curve at half-maximal effect); conditions: MTase-Glo luminescence, SAH detection, recombinant enzyme; measured here: COMT max response; stronger effect = lower value
# Catechol O-methyltransferase (Homo sapiens), sequence (P21964 whole entry, looked up): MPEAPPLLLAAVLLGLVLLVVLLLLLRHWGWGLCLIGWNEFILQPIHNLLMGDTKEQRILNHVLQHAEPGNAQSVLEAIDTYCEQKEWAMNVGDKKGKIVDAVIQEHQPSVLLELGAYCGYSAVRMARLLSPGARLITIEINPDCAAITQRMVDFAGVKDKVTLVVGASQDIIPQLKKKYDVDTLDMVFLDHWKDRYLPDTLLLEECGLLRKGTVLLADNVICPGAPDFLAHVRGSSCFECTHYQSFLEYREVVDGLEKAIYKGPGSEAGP
# [8] = biological target: Guanidinoacetate N-methyltransferase (Homo sapiens) (UniProt Q14353); assay: as above; conditions: MTase-Glo luminescence, SAH detection, recombinant enzyme; activity change, negative = inhibition: at 57.3 µM (top of the series)
# [9] = biological target: Nicotinamide N-methyltransferase (Homo sapiens) (UniProt P40261); assay: as above; conditions: MTase-Glo luminescence, SAH detection, recombinant enzyme; measured here: NNMT max response; stronger effect = lower value
# Nicotinamide N-methyltransferase (Homo sapiens), sequence (P40261 whole entry, looked up): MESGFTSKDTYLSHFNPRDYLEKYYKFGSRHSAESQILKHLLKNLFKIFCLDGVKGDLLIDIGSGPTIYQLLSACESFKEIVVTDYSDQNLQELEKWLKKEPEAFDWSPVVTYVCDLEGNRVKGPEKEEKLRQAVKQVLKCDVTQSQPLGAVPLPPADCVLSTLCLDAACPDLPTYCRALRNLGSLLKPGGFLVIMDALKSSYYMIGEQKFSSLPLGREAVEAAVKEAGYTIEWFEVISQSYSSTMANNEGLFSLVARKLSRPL
# [10] = biological target: Phenylethanolamine N-methyltransferase (Homo sapiens) (UniProt P11086); assay: as above; conditions: MTase-Glo luminescence, SAH detection, recombinant enzyme; measured here: PNMT max response; stronger effect = lower value
# Phenylethanolamine N-methyltransferase (Homo sapiens), sequence (P11086 whole entry, looked up): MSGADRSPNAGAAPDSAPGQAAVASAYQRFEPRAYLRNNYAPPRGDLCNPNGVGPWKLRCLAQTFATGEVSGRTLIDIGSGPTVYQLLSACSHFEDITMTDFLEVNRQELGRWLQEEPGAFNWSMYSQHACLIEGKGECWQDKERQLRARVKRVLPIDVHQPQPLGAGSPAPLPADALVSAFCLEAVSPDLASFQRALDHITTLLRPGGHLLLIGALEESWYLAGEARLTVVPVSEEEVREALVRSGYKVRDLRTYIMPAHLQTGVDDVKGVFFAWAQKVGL
# [11] = biological target: Luciferin 4-monooxygenase (Photinus pyralis) (UniProt P08659); assay: Primary firefly luciferase (FLuc) qHTS assay for identification of artifact compounds. (AID 1845220); also: nearly all actives have a fitted effect of over 60% in size
# Method in brief: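 Compounds sat 15 min at room temperature with 10 uM luciferin and 10 uM ATP (pH 7.6 Tris acetate). Firefly luciferase (10 nM final) was then added, and luminescence was read 5 min later. Data normalized to no-enzyme and DMSO controls were Hill-fitted.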
# [12] = NCATS anti-infectives library activity on HEK293 viability as a counter-qHTS vs the C. elegans viability qHTS (AID 1745854);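 also: HEK293 cells exposed to compounds for 24 hr before the viability read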
# Method in brief: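 Compounds were acoustically plated (several concentrations, 1:5, final up to 41.7 uM), then 1500 HEK293 cells added per well and incubated 24 hr at 37C, 5% CO2. CellTiter-Glo was added and luminescence read after 10 min.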
# [13] = Primary fluorescence-based thiol-reactive (MSTI) qHTS assay for identification of artifact compounds. (AID 1845221);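 also: thiol-reactive compounds lower the probe fluorescence signal; nearly all actives have a fitted effect of over 65% in size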
# Method in brief: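 Compounds were incubated 1 h at room temperature in the dark with the MSTI probe (4 uM) in PBS pH 7.4, 2% DMSO. Signals were normalized between Acetyl-MSTI and MSTI.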
# [14] = NCATS anti-infectives library activity on the primary C. elegans qHTS viability assay (AID 1745855; calls by dose curve; also: potency is read from the fitted curve at half-maximal effect)
# Method in brief: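 Viability read-out is GFP fluorescence of PE254-GFP-FLuc C. elegans, measured by laser cytometry (488 nm) at day 0, 3 and 7. Ten L1 worms per well were incubated 7 days at 21 °C with compounds and bacterial capsules in S medium.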
# [15] = biological target: Rap guanine nucleotide exchange factor 4 (Homo sapiens) (UniProt Q8WZA2); assay: Confirmatory qHTS for agonist of cAMP-regulated guanine nucleotide exchange factor 4 (EPAC2) (AID 1645884);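 also: nucleotide exchange releases bodipy-GDP from Rap1 and this lowers its fluorescence; nearly all actives have a fitted effect of over 65% in size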
# [16] = biological target: Rap guanine nucleotide exchange factor 3 (Homo sapiens) (UniProt O95398); assay: Counterscreen qHTS for antagonist of cAMP-regulated guanine nucleotide exchange factor 3 (EPAC1) (AID 1645888);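 also: fluorescence loss as bound BODIPY-GDP is released from Rap1B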
# Rap guanine nucleotide exchange factor 3 (Homo sapiens), sequence (O95398 whole entry, looked up): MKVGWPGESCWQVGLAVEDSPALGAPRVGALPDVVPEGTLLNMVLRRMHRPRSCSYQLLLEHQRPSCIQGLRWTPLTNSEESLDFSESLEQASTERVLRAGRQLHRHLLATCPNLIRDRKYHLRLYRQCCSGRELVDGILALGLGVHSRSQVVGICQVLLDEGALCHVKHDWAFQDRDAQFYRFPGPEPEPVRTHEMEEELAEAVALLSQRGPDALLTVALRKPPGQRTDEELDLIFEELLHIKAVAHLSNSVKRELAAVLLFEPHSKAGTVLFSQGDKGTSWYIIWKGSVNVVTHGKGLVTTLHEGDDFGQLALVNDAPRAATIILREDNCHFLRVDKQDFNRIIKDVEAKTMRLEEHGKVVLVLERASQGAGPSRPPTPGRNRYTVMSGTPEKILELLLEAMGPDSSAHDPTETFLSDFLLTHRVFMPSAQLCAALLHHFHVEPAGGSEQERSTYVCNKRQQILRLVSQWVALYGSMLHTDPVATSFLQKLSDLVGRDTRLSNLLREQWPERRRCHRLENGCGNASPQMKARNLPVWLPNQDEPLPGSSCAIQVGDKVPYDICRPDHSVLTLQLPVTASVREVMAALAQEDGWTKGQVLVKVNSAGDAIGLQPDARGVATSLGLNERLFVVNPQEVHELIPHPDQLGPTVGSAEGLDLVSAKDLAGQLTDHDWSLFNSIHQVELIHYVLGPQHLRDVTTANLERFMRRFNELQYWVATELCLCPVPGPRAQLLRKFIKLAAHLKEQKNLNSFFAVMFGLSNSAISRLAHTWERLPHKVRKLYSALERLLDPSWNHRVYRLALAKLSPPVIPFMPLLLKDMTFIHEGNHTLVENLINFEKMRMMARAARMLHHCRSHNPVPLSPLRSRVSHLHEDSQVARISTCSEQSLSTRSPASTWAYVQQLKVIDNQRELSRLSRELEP
# Method in brief: (§2)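 Rap1B-BODIPY-GDP 250 nM + GDP 50 uM; cpds 7-pt, final 9.74 nM–152 uM (activator mode) or from 7.32 nM upwards (inhibitor mode); RT; FI 480/540 nm at 5 and 30 min, then ± cAMP, reread.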
# [17] = biological target: Rap guanine nucleotide exchange factor 3 (Homo sapiens) (UniProt O95398); assay: Counterscreen qHTS for agonist of cAMP-regulated guanine nucleotide exchange factor 3 (EPAC1) (AID 1645889); also: nearly all actives have a fitted effect of over 40% in size
# Method in brief: as §2
smiles,measurement,setting,value
Cc1cc2nc3c(=O)[nH]c(=O)nc-3n(CC(O)C(O)C(O)CO)c2cc1C (centres undefined),Potency,[1],inactive
same,Potency,[2],25.1 µM (active)
same,outcome,[3],inactive
same,outcome,[4],inactive
same,Potency,[5],inactive
same,Potency,[6],inactive
Nc1[nH]nc2nnc(-c3c(-c4ccccc4)nn4ccccc34)cc12,activity,[7],-90.6%
same,Potency,[8],19.2 µM (active)
same,activity,[9],-76.8%
same,activity,[10],-92.5%
same,Potency,[5],inactive
same,Potency,[6],inactive
same,Potency,[11],inactive
Fc1ccc(CNc2ncnc3ccc(F)cc23)cc1,outcome,[12],inactive
same,Potency,[5],inactive
same,Potency,[6],inactive
same,Potency,[11],inactive
same,Potency,[13],inactive
CNC(=O)[C@H](Cc1ccccc1)NC(=O)[C@H](CC(C)C)[C@H](CSc1cccs1)C(=O)NO,outcome,[12],inactive
same,Potency,[5],inactive
same,Potency,[6],inactive
CN(C)CCN(Cc1ccc(Cl)cc1)c1ccccn1,outcome,[12],inactive
Nc1ncnc2c1ncn2[C@@H]1O[C@H](CO)[C@@H](O)[C@@H]1O,outcome,[12],inactive
same,Potency,[5],inactive
same,Potency,[6],inactive
Cc1ccc(S(=O)(=O)OCC(=O)Nc2ccc(C(=O)O)c(O)c2)cc1,outcome,[12],inactive
same,Potency,[14],12.9 µM (active)
same,Potency,[5],inactive
O=C(O)c1nc(=O)[nH]c(=O)[nH]1,outcome,[12],inactive
same,Potency,[5],inactive
same,"activity change, negative = inhibition",[6],4.26% [at 0.409 µM] (inactive)
N[C@@H](CC(=O)N1CCn2c(nnc2C(F)(F)F)C1)Cc1cc(F)c(F)cc1F,outcome,[12],inactive
same,Potency,[5],inactive
same,Potency,[6],inactive
Cc1ccc2c(=O)c3cccc(CC(=O)O)c3oc2c1C,outcome,[12],inactive
same,Potency,[5],inactive
same,Potency,[6],inactive
CC(C)(F)C[C@H](N[C@@H](c1ccc(-c2ccc(S(C)(=O)=O)cc2)cc1)C(F)(F)F)C(=O)NC1(C#N)CC1,outcome,[12],inactive
same,Potency,[5],inactive
same,Potency,[6],inactive
CC(C)[C@H](O)C(=O)N[C@@H](C)C(=O)N[C@@H]1C(=O)N(C)CCc2ccccc21,outcome,[12],inactive
same,Potency,[5],inactive
same,Potency,[6],inactive
CC(C)CNc1ccnc(NCc2csc(-c3ccccc3)n2)n1,activity,[7],-9.21%
same,"activity change, negative = inhibition",[8],-8.39%
same,activity,[9],-34.7%
same,activity,[10],-20.3%
same,Potency,[5],inactive
same,Potency,[6],inactive
same,Potency,[11],inactive
same,Potency,[13],inactive
c1ccc(-c2oc3ncnc(NC[C@@H]4CCCO4)c3c2-c2ccccc2)cc1,activity,[7],-58.1%
same,Potency,[8],24.1 µM (active)
same,activity,[9],-46.6%
same,activity,[10],-56.7%
same,Potency,[5],inactive
same,Potency,[6],inactive
same,Potency,[11],inactive
same,Potency,[13],inactive
CNC1CCC(N(Cc2cccc(-c3ccncc3)c2)C(=O)c2sc3ccccc3c2Cl)CC1 (centres undefined),activity,[7],-14.8%
same,"activity change, negative = inhibition",[8],-1.13%
same,activity,[9],-65.2%
same,activity,[10],-20.3%
same,Potency,[5],inactive
same,Potency,[6],inactive
same,Potency,[11],inactive
same,Potency,[13],inactive
Cc1ccc2c(c1)c1c(n2CCc2ccc(C)nc2)CCN(C)C1,activity,[7],-6.68%
same,"activity change, negative = inhibition",[8],-3.88%
same,activity,[9],-13.3%
same,activity,[10],-2.48%
same,Potency,[5],inactive
same,Potency,[6],inactive
same,Potency,[11],inactive
same,Potency,[13],inactive
CN1CCc2c(n(Cc3ccc(C(=O)NO)cc3)c3ccccc23)C1,activity,[7],0%
same,"activity change, negative = inhibition",[8],0.311%
same,activity,[9],-0.568%
same,activity,[10],4.88%
same,Potency,[5],inactive
same,Potency,[6],inactive
same,Potency,[11],inactive
Clc1ccc(C2(c3ccc(-c4cn[nH]c4)cc3)CCNCC2)cc1,activity,[7],0.191%
same,"activity change, negative = inhibition",[8],0%
same,activity,[9],-22.3%
same,activity,[10],-4.19%
same,Potency,[5],inactive
same,Potency,[6],inactive
same,Potency,[11],inactive
same,Potency,[13],inactive
NC(=O)c1nnn(Cc2cc(Cl)c(C(=O)c3ccc(Cl)cc3)c(Cl)c2)c1N,activation,[15],"5.43% [at 17.1 µM, percent relative to cAMP agonist control] (inactive)"
same,"activity change, negative = inhibition",[1],-14.9% [at 12.7 µM] (inactive)
same,outcome,[16],inactive
same,outcome,[17],inactive
CNC(=O)c1ccc2c(C(=Nc3cccc(CN(C)C)c3)c3ccccc3)c(O)[nH]c2c1,activity,[7],-17.1%
same,"activity change, negative = inhibition",[8],-9.55%
same,activity,[9],-21.7%
same,activity,[10],-16.3%
same,Potency,[5],inactive
same,Potency,[6],inactive
same,Potency,[11],inactive
same,Potency,[13],inactive
COc1ccc2ccc(=O)oc2c1CC=C(C)C,outcome,[12],inactive
CCN1CCC(n2cc(CNc3cc(Cl)c4ncc(C#N)c(Nc5ccc(F)c(Cl)c5)c4c3)nn2)CC1,activity,[7],-89.7%
same,Potency,[8],10.8 µM (active)
same,activity,[9],-81.6%
same,activity,[10],-91.4%
same,Potency,[5],1.15 µM (active)
same,Potency,[6],inactive
same,Potency,[11],inactive
same,Potency,[13],inactive
CC1(COc2ccc3c(c2)ncn3-c2ccc3cccc(N4CCC(N)CC4)c3n2)COC1,activity,[7],-30.2%
same,Potency,[8],42.9 µM (active)
same,activity,[9],-29.9%
same,activity,[10],-30.6%
same,Potency,[5],inactive
same,Potency,[6],inactive
same,Potency,[11],inactive
same,Potency,[13],inactive
